Experimental data published in the supplement of paper PMC3334620.
In all, about 33,000 sequences were measured (“E-score (-0.5 to 0.5)”: median about -0.017, highest 2% from about 0.3 on). For the sample, the highest values were picked, then their nearest neighbours and some sequences at random.

Molecular target: T1, Sut1 (UniProt P53032)
T1 sequence: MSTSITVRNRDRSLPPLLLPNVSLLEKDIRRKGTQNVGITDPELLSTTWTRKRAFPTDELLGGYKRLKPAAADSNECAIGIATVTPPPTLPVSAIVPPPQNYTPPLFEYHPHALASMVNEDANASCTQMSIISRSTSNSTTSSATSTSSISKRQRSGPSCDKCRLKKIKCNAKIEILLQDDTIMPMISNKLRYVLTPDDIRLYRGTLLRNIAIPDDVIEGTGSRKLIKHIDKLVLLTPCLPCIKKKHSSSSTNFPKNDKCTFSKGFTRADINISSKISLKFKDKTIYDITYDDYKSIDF
Assay: PBM E-score (8-mer binding enrichment) (E-score (-0.5 to 0.5)); higher = stronger / more preferred TF binding
Details: protein concentration: 200 nM; construct: GST-full length
Method: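 Universal 'all 10-mer' protein binding microarrays (Agilent AMADID 015681) probed with GST-tagged S. cerevisiae TFs (full-length or DBD) made by in vitro transcription/translation (PURExpress), about 100-200 nM. Bound TF was detected with fluorescent anti-GST. Each ungapped 8-mer (which stands for itself and its reverse complement) is scored by the PBM enrichment score (E-score), a modified Wilcoxon-Mann-Whitney statistic from -0.5 to +0.5, computed with the Universal PBM Analysis Suite. Scale: above 0.35 generally sequence-specific binding.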

Row | Sequence | PBM E-score
1 | AAAAATTC | 0.235
2 | CGCAATGA | -0.0747
3 | ACCGCAAT | 0.1
4 | CGCCGGCG | 0.375
5 | GGCAGAAA | 0.0918
6 | AAAATAGC | 0.0485
7 | TGTAATAA | 0.315
8 | CTCCGGCA | 0.423
9 | GACCGAAC | 0.0271
10 | AACTTATG | 0.0687
11 | CACTCCAC | -0.0759
12 | GAATATAA | 0.153
13 | TCTAGCCA | -0.0636
14 | CTGAAGAC | -0.0142
15 | GCGGAGAC | 0.183
16 | CTGGAAAC | -0.0136
17 | ATTATTAC | 0.278
18 | AATATATG | 0.242
19 | CGGAAATC | 0.212
20 | TAATCGTA | 0.0634
21 | CGATGAGC | -0.0442
22 | CCAGTAGA | -0.112
23 | AGAATTCA | 0.115
24 | GGCTCCAA | 0.00981
25 | GACTTCAC | -0.00592

Row | Sequence | PBM E-score
26 | ACTCGGTC | -0.072
27 | ATCATTAG | 0.0427
28 | CGCGAACG | -0.0292
29 | ATTAAAGA | 0.311
30 | CGAAGATA | 0.132
31 | TAGCATCA | -0.0462
32 | GGGACTTA | -0.0858
33 | CACGGAAA | 0.188
34 | CGATGCTC | 0.156
35 | ATAACGGA | 0.341
36 | GTCTTAAA | 0.00721
37 | AGCCTCAG | -0.139
38 | CCGTTGGA | 0.0326
39 | ATGTCCGG | 0.451
40 | ACCACCGT | -0.0843
41 | AATCCGAA | 0.159
42 | GGTCTCGA | 0.00072
43 | CGGAAAGC | 0.275
44 | TCGGAAAA | 0.372
45 | CTGGACTA | -0.0898
46 | TCCACTAA | 0.0668
47 | CATAATTA | 0.317
48 | ACACTTGA | -0.00965
49 | CGACTCCC | -0.211
50 | GTTAGTCA | -0.0461

Row | Sequence | PBM E-score
51 | AGAACCTG | -0.0844
52 | ACACTAAG | -0.0951
53 | ATCAGATG | -0.0902
54 | ACCAAACT | -0.0181
55 | AAGATAAA | 0.199
56 | GTTACACA | -0.2
57 | AAAACTGG | 0.149
58 | AAGAAATG | 0.144
59 | CAGTGGTC | -0.165
60 | AGTCTCCG | 0.316
61 | GACTCCAA | -0.0971
62 | AACCGGCC | -0.0986
63 | ACAACGGA | 0.335
64 | AAAATTAA | 0.221
65 | CGAGGTCA | -0.0467
66 | CCGGAGTC | 0.484
67 | ATCTCGGA | 0.368
68 | CGCCGAAG | 0.0368
69 | TGTCTCAA | -0.115
70 | ATTTTGCG | 0.193
71 | ATGGAGTC | 0.0281
72 | CACCCTAC | -0.161
73 | GAATAGGC | -0.0173
74 | GCGCTAAC | -0.0641
75 | ACCGGTAA | -0.0335

Row | Sequence | PBM E-score
76 | CCAACTCC | 0.387
77 | CCACCCAG | -0.129
78 | ACCGAACA | 0.121
79 | AGTTAAGA | 0.0414
80 | GCCCGGAA | 0.244
81 | AAATTATT | 0.328
82 | TCAAAGGA | -0.0285
83 | CTCCGCCC | 0.217
84 | GTGTTTCA | 0.0164
85 | CCGACTCA | 0.0266
86 | CGGACATC | 0.406
87 | TAATATCA | 0.306
88 | CCCTTCAA | -0.068
89 | AATTGAAG | 0.115
90 | ATATTTAA | 0.303
91 | GAAGATTA | 0.109
92 | ATATCGGC | -0.0245
93 | AGGAAAGA | 0.0593
94 | TCATTCCA | 0.0304
95 | ACCCACTC | 0.00249
96 | AGCTCCAA | 0.0776
97 | CATGTATA | 0.0763
98 | CGAATATA | 0.231
99 | GCAATTGC | -0.0673
100 | ATCCGGGA | 0.0768

Row | Sequence | PBM E-score
101 | AAATATTC | 0.207
102 | AAGCGACC | 0.0829
103 | CTAATTTA | 0.175
104 | AACTTTAG | 0.189
105 | GGCTGACC | -0.205
106 | AAACGGTA | 0.0446
107 | AGGAGTGC | -0.143
108 | CACGGAGG | 0.0312
109 | AGCGGACT | 0.406
110 | CTCGGAGC | 0.389
111 | CCCGGTCC | -0.0342
112 | ATCCGGAC | 0.362
113 | GAGTGATA | 0.13
114 | AGCGGAAT | 0.0494
115 | AGGAGCCG | -0.281
116 | ACTCGTCG | -0.174
117 | CGTCTTGA | 0.0919
118 | ATTTTGTG | 0.239
119 | TCCGGCAA | 0.33
120 | CCCGGACG | -0.12
121 | TTAATTAA | 0.0737
122 | AATGTATA | 0.298
123 | GAAACGGA | 0.284
124 | CCGGAGCA | 0.307
125 | CAAAATTC | 0.308

Row | Sequence | PBM E-score
126 | AGAATCCG | 0.00193
127 | ATAAAGAT | 0.328
128 | CGACTCCG | 0.47
129 | CATATTGA | 0.0287
130 | CGGGGTTA | 0.382
131 | CCTGTCAA | -0.085
132 | AATATAGT | 0.244
133 | TAAAATTA | 0.34
134 | AAATTATA | 0.351
135 | CGTCCGGA | 0.27
136 | AGTCTCCC | -0.0841
137 | AGGAGTAA | 0.0575
138 | GTCGCGCA | 0.0446
139 | CAATATTA | 0.296
140 | GCCGTCCA | 0.00979
141 | CATACGGC | -0.156
142 | ATTGCTGA | -0.0342
143 | ATCCTTCG | 0.0447
144 | ACCCTGGG | -0.279
145 | CTTGAACA | 0.0785
146 | ACCCAACG | -0.0276
147 | GATGGAGA | 0.0416
148 | AGCGGAGA | 0.325
149 | GTCGGAAC | 0.134
150 | GACCGGAA | 0.179

Row | Sequence | PBM E-score
151 | ATACTCCA | -0.0121
152 | AAGGTCCG | 0.407
153 | TGGAGCAA | -0.0175
154 | AACGGACA | 0.24
155 | CCCCGGAC | 0.357
156 | AACAAGTT | 0.132
157 | ATAGTCCA | 0.0136
158 | TATATAGA | 0.278
159 | CAATCTCC | 0.312
160 | ATGTTATG | 0.211
161 | AAGCGCGC | 0.105
162 | ACGCTAAC | -0.22
163 | TACGGAGA | 0.32
164 | AAATAATC | 0.235
165 | ACCAACAA | 0.299
166 | ACATTGGC | -0.21
167 | CATGGCAG | -0.108
168 | ACCTGTGG | -0.141
169 | TTTGAAAA | 0.31
170 | ACGCCGCT | -0.0911
171 | ACCCGGAG | 0.416
172 | ATAAATTG | 0.268
173 | CGCCGGAA | 0.132
174 | GCCGGAAA | 0.244
175 | ACGGGTGA | -0.0761
